From PubChem BioAssay AID1159580 (chemical genetic matrix, 2015)
“And” between values parts separate entries of the source, which are not always exact repeats. Equal values may be shown once. The whole screen tested about 5,500 compounds, of which about 2,000 (36%) were called active. Not shown: some 18% with an inconclusive outcome. No stated cut-off is given here; in the data, active means normalized growth mostly below about 0.91 (no sharp cut-off); inconclusive means no clear call, values can overlap the other calls; inactive means mostly above about 0.92. This is one part of the list.

Test: chemical genetic growth profiling, strain panel (AID 1159580);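 further: tested at 20 µM; growth read once vehicle control cultures reached saturation at 30 °C; 1 = growth at the plate median or of vehicle wells; lower values mean less growth of the strain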
Details: S. cerevisiae deletion strains, growth OD

Measured: normalized growth

O=C1C=CC(=C(c2ccc(O)cc2)c2ccc(O)cc2)C=C1
inactive: locus YAL013W, strain DEP1, active compounds read low 0.985 | locus YAL021C, strain ccr4, active compounds read low 1 | locus YAL026C, strain drs2, active compounds read low 0.972 | locus YAL030W, strain snc1, active compounds read low 1 | locus YBL061C, strain skt5, active compounds read low 0.982 | locus YBR009C, strain hhf1, active compounds read low 0.981 | locus YBR021W, strain FUR4, active compounds read low 0.992 | locus YBR023C, strain chs3, active compounds read low 0.968 | locus YBR171W, strain sec66, active compounds read low 0.968 | locus YBR229C, strain ROT2, active compounds read low 0.991 | locus YBR231C, strain swc5, active compounds read low 0.987 | locus YBR279W, strain paf1, active compounds read low 0.99 | locus YCL011C, strain gbp2, active compounds read low 0.972 | locus YCL016C, strain dcc1, active compounds read low 1.01 | locus YCL029C, strain bik1, active compounds read low 0.99 | locus YCL069W, strain vba3, active compounds read low 0.959 | locus YCR088W, strain abp1, active compounds read low 0.975 | locus YDL005C, strain med2, active compounds read low 0.977 | locus YDL035C, strain GPR1, active compounds read low 1 | locus YDL040C, strain nat1, active compounds read low 0.991 | locus YDL074C, strain BRE1, active compounds read low 1.06 | locus YDL101C, strain DUN1, active compounds read low 1 | locus YDL134C, strain PPH21, active compounds read low 0.998 | locus YDL185W, strain tfp1, active compounds read low 1 | locus YDL192W, strain arf1, active compounds read low 0.982 | locus YDR001C, strain nth1, active compounds read low 0.975 | locus YDR069C, strain doa4, active compounds read low 0.952 | locus YDR101C, strain arx1, active compounds read low 0.995 | locus YDR137W, strain rgp1, active compounds read low 0.988 | locus YDR150W, strain NUM1, active compounds read low 1.01 | locus YDR159W, strain sac3, active compounds read low 0.972 | locus YDR162C, strain NBP2, active compounds read low 1.01 | locus YDR195W, strain ref2 0.927 | locus YDR297W, strain sur2, active compounds read low 0.987 | locus YDR318W, strain mcm21, active compounds read low 0.982 | locus YDR334W, strain swr1, active compounds read low 0.962 | locus YDR335W, strain msn5, active compounds read low 0.968 | locus YDR388W, active compounds read low 0.972 | locus YDR392W, strain spt3, active compounds read low 0.986 | locus YDR502C, strain sam2, active compounds read low 1 | locus YEL003W, strain gim4, active compounds read low 0.974 | locus YEL037C, strain rad23, active compounds read low 0.973 | locus YEL061C, strain CIN8 (second series), active compounds read low 0.938 | locus YEL061C, strain CIN8, active compounds read low 1.01 | locus YER015W, strain faa2, active compounds read low 0.99 | locus YER016W, strain bim1, active compounds read low 0.983 | locus YER110C, active compounds read low 0.976 | locus YER111C, strain swi4, active compounds read low 0.969 | locus YER155C, strain BEM2 (second series), active compounds read low 1.01 | locus YER155C, strain BEM2, active compounds read low 0.997 | locus YER167W, strain BCK2, active compounds read low 0.993 | locus YFR010W, strain ubp6, active compounds read low 0.945 | locus YGL078C, strain dbp3, active compounds read low 0.994 | locus YGL086W, strain mad1, active compounds read low 0.986 | locus YGL167C, strain pmr1, active compounds read low 0.994 | locus YGL173C, strain kem1, active compounds read low 0.98 | locus YGL227W, strain vid30, active compounds read low 0.971 | locus YGL240W, strain doc1, active compounds read low 0.983 | locus YGL248W, strain PDE1, active compounds read low 0.991 | locus YGL253W, strain hxk2, active compounds read low 0.967 | locus YGR078C, strain PAC10, active compounds read low 1.03 | locus YGR135W, strain pre9, active compounds read low 1 | locus YGR229C, strain SMI1, active compounds read low 1.02 | locus YGR252W, strain gcn5, active compounds read low 0.97 | locus YHR013C, strain ard1, active compounds read low 0.985 | locus YHR027C, strain rpn1, active compounds read low 1 | locus YHR030C, strain SLT2, active compounds read low 0.994 and 1.04 | locus YHR079C, strain IRE1 (second series), active compounds read low 0.989 | locus YHR079C, strain IRE1, active compounds read low 1.05 | locus YHR094C, strain hxt1, active compounds read low 0.989 | locus YHR129C, strain ARP1, active compounds read low 0.994 | locus YHR142W, strain chs7, active compounds read low 0.962 | locus YHR200W, strain rpn10, active compounds read low 0.988 | locus YIL066C, strain RNR3, active compounds read low 0.992 | locus YIL073C, strain SPO22, active compounds read low 0.976 | locus YIL125W, strain kgd1, active compounds read low 0.995 | locus YIR030C, strain dcg1, active compounds read low 0.986 | locus YJL092W, strain hpr5, active compounds read low 0.953 | locus YJL095W, strain BCK1 (second series), active compounds read low 0.975 | locus YJL095W, strain BCK1, active compounds read low 1.03 and 1.02 | locus YJL115W, strain asf1, active compounds read low 0.966 | locus YJL129C, strain trk1, active compounds read low 0.965 | locus YJL134W, strain LCB3, active compounds read low 0.994 | locus YJL154C, strain vps35, active compounds read low 0.98 | locus YJL164C, strain tpk1, active compounds read low 1 | locus YJL166W, strain qcr8, active compounds read low 0.984 | locus YJL168C, strain set2, active compounds read low 0.98 | locus YJL187C, strain SWE1 (second series), active compounds read low 0.998 | locus YJL187C, strain SWE1, active compounds read low 0.993 | locus YJR043C, strain POL32, active compounds read low 1.04 | locus YJR066W, strain TOR1, active compounds read low 0.979
